Test results taken from the supplement of paper PMC4723716.

These molecules were tested on Plasmodium falciparum NF54 gametocytes (assay: viability index relative to DMSO control (fraction); higher = less gametocyte killing). Conditions: gametocyte stage: Stage I viability index; 12.5 µM; incubation time: 72 h.
How it was run: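 In 384-well plates, compound at 12.5 µM was incubated for 72 hr at 37°C under low oxygen with P. falciparum NF54 gametocytes of each stage (I–V) at 0.50% gametocytemia and 1.25% hematocrit in 40 µl of serum-containing medium. Staining used 5 µl of 5 µM MitoTracker Red CMXRos for 20 min, then 5 µl was moved into 40 µl of 500 nM dye in serum-free medium and imaged after 30 min. Dividing the gametocyte particle count by the plate mean of solvent-only wells gave the viability index.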

Question: With `COc1ccc2nc(N)nc(C)c2c1` as the molecule, how does the viability index read?
Answer: 0.353

Question: For `CCOC(=O)c1cn(CC)c2cc(N(C)CCc3ccc(OC)c(OC)c3)c(F)cc2c1=O`, which viability index is on record?
Answer: 0.63

Question: With `N=c1n(CCN2CCCCC2)c2ccccc2n1CC(=O)c1ccc(Cl)c(Cl)c1` as the molecule, how does the viability index read?
Answer: 0.115

Question: Which viability index does the source give for `Fc1ccc2[nH]c3c(NCCCN4CCOCC4)ncnc3c2c1` here?
Answer: 0.053

Question: With `COc1ccc(C2c3ccc4ccccc4c3Oc3ncn(CCCn4ccnc4)c(=N)c32)cc1OC` (configuration not stated) as the molecule, how does the viability index read?
Answer: 0.0122

Question: For `CCCCc1ccc(NS(=O)(=O)c2cc3c4c(c2)CCN4C(=O)CC3)cc1`, which viability index is on record?
Answer: 0.98

Question: `COc1ccc(C(=O)Nc2nonc2-c2ccc(OC)c(OC)c2)cc1Cl` was tested. Which viability index did it give?
Answer: 0.564

Question: `Cc1ccc(CN2CCC(C(=O)Nc3ccc(-c4cc5ccccc5[nH]4)cc3)CC2)o1` was tested. Which viability index did it give?
Answer: 0.00663

Question: How did the viability index turn out when `COc1ccc(Br)cc1C1Nc2ccc3ccccc3c2C2=C1C(=O)CC(c1ccccc1)C2` (configuration not stated) was run?
Answer: 0.44

Question: Which viability index does the source give for `CCCCC(O)(c1ccc(Cl)cc1)C(CN1CCOCC1)c1ccc(Cl)cc1` (configuration not stated) here?
Answer: 0.941

Question: For `COc1ccc(N2CCN(C(CNC(=O)CC(C)(C)C)c3ccc4c(c3)OCO4)CC2)cc1` (configuration not stated), which viability index is on record?
Answer: 1.04

Question: How did the viability index turn out when `Cc1sc(NC(=O)c2ccccc2)c(C(c2cccs2)N2CCN(c3ccccc3)CC2)c1C` (configuration not stated) was run?
Answer: 1

Question: For `O=C(Nc1nc(-c2ccccn2)cs1)c1ccccc1Br`, which viability index is on record?
Answer: 0.0807

Question: Which viability index does the source give for `CN(C)CCCNc1c2ccccc2nc2ccccc12` here?
Answer: 0.0663

Question: For `O=C(NCc1ccco1)C1CCN(S(=O)(=O)c2ccc(Cl)cc2)CC1`, which viability index is on record?
Answer: 0.568

Question: With `O=C(Nc1ccccc1O)c1ccc(-c2ccc(Cl)cc2Cl)o1` as the molecule, how does the viability index read?
Answer: 0.0166

Question: Which viability index does the source give for `O=C(NC1CCN(Cc2ccccc2)CC1)c1cc2nc(-c3ccc(Cl)s3)cc(C(F)(F)F)n2n1` here?
Answer: 0.0778
